# Assay results from PubChem BioAssay AID588453 (National Center for Advancing Translational Sciences (NCATS), 2011).
# In all, about 390,000 compounds went through this assay and about 4,000 (1%) were called active. Entries that show only a call come without a potency. Inconclusive results (about 4%) are left out. Calls come from the whole dose curve; as a rule, active = well fitted inhibition curve with a large enough effect; inconclusive = small, poorly fitted or top-dose-only effect; inactive = no such curve, though single readings can be large or run the other way. This excerpt belongs to a sample that is enriched for actives.
# Target: Thioredoxin reductase 1, cytoplasmic (Rattus norvegicus) (UniProt O89049)
# Sequence (O89049 whole entry, looked up): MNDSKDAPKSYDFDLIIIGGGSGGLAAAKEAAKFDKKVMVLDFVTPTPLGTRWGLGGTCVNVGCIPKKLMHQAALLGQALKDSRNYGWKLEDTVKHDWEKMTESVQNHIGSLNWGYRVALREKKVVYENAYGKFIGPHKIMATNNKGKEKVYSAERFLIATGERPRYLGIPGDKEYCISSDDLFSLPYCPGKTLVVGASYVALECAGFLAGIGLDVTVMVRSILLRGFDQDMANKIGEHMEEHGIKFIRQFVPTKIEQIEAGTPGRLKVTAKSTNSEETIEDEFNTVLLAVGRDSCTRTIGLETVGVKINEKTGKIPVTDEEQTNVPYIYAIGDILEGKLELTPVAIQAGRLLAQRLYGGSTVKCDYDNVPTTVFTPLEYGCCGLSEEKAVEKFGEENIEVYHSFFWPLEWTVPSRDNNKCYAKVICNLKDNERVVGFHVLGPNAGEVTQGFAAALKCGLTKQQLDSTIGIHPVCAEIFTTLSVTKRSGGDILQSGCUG
# Test: qHTS Assay for Inhibitors of Mammalian Selenoprotein Thioredoxin Reductase 1 (TrxR1): qHTS; note: nearly all actives have a fitted effect of over 65% in size
# Details: recombinant rTrxR1, NADPH fluorescence consumption, selenite substrate; series mostly up to 114 µM
# How it was run: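 Rat TrxR1 (90 nM in the dispensed reagent) was pre-reduced with 400 uM NADPH for 5 min at room temperature, then incubated with compound for 15 min. After 400 uM selenite was added, NADPH fluorescence (Ex 340/Em 450 nm) was followed for 8 min.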
# Potency is the fitted concentration of half-maximal effect.
row,SMILES,Potency
1,O=C(CSc1oc(-c2ccc(F)cc2)nc1S(=O)(=O)c1ccc(Br)cc1)NC1CCCCC1,inactive
2,CCN1CCC(O)(/C=C/c2ccc(C)cc2)C(C(=O)/C=C/c2ccc(C)cc2)C1 (configuration not stated),1.26 µM (active)
3,COC(=O)c1sc(NC(=O)COC(=O)C2CCC2)c(C(=O)OC)c1C,inactive
4,CN1CCN(c2oc(-c3ccc(COc4ccc(Cl)cc4)o3)nc2C#N)CC1,inactive
5,O=C(NCc1ccccc1Cl)c1cccn1-c1nnc(N2CCCCC2)s1,inactive
6,COc1ccccc1CN1CCNC(=O)C1CC(=O)N(C)CC1CCOCC1 (configuration not stated),inactive
7,COc1ccc(-c2nc(S(=O)(=O)c3ccccc3)c(N3CCCCC3)o2)cc1,inactive
8,CN(C)C1=C2C=CC=CC2/C(=C2/C=Cc3ccccc32)C=C1 (configuration not stated),inactive
9,Cc1ccc(C(=O)COC(=O)C(Cc2c[nH]c3ccccc23)NC(=O)c2ccc(Br)cc2)cc1 (configuration not stated),inactive
10,Cc1cccc(S(=O)(=O)c2cn(Cc3ccccc3)c3cc(N4CCOCC4)c(F)cc3c2=O)c1,inactive
11,COc1ccccc1-c1noc(CSc2nnc(-c3ccccc3)n2-c2ccc(C)c(C)c2)n1,inactive
12,COc1cccc(CNC(=O)C(=O)NCC(c2cccs2)S(=O)(=O)c2ccccc2)c1 (configuration not stated),inactive
13,c1ccc(C2CNCc3c2ccc2ccccc32)cc1 (configuration not stated),79.4 µM (active)
14,OCC(CO)(CO)NCc1ccc(-c2ccccc2)cc1,inactive
15,CSc1ccccc1N1CCN(CCCCCC(=O)NC2CCCc3ccccc32)CC1 (configuration not stated),inactive
16,COc1ccccc1/C=C/C(=O)OCC(=O)NC1CCCCCC1,inactive
17,CCOC(=O)N1CCc2c(sc(NCc3cccc(F)c3)c2C(=O)Nc2ccccc2OCC)C1,inactive
18,Cc1nccc(-c2ccc(-n3c(C)ccc3C)cc2)n1,79.4 µM (active)
19,CCc1nn(CC(=O)Nc2cccc(C)c2C)c(=O)c2cc3sccc3n12,inactive
20,Cc1c(NC(=O)Cc2ccccc2)cccc1-c1nc2cccnc2s1,inactive
21,Cn1c(=O)c(Sc2ccc(Cl)cc2)c(O)c2ccccc21,inactive
22,COCOc1cc(O)c(C(=O)/C=C/c2ccc(OCOC)c(OCOC)c2)c(OCOC)c1,inactive
23,CNc1ccc(-c2nc(-c3ccco3)no2)cc1[N+](=O)[O-],inactive
24,CCOc1ccc(C(CC(=O)O)NC(=O)COc2ccccc2)cc1 (configuration not stated),inactive
25,O=C(CSc1ccc(-c2ccco2)nn1)Nc1cccc(F)c1,25.1 µM (active)

row,SMILES,Potency
1,Cc1ccc(OCCn2c(CNc3ccccc3C)nc3ccccc32)cc1,inactive
2,Cc1ccc(OCC(=O)c2cc(C)n(Cc3ccco3)c2C)c([N+](=O)[O-])n1,inactive
3,Nc1ncnc2c1c(I)cn2[C@@H]1C[C@H](N)[C@@H](O)[C@H]1O,inactive
4,COc1ccc(CCNC(=O)CCCn2c(=O)c3ccccc3n(Cc3ccc(F)cc3Cl)c2=O)cc1OC,inactive
5,COc1cc(C2c3cc4c(cc3C(O)C3COC(=O)C23)OCO4)cc(OC)c1OC (configuration not stated),inactive
6,COc1ccc(C)cc1NC(=O)COCc1cc(-c2cccs2)on1,inactive
7,COc1ccc(CCNc2nc(-c3ccc(F)cc3)cc(C(F)(F)F)n2)cc1OC,inactive
8,COc1ccc(-c2oc3ncnc(NCCCO)c3c2-c2ccc(OC)cc2)cc1,inactive
9,Cc1ccc(-c2cc(C(F)(F)F)c(C#N)c(SCC(=O)Nc3ccccc3)n2)cc1,inactive
10,Cc1cc(C)nc(NC(=O)Nc2ccccc2C(F)(F)F)n1,inactive
11,CC(/C=C/c1ccccc1)=N\NC(=O)C1CC1(C)c1ccccc1 (configuration not stated),inactive
12,Cc1ccc2ncc(C(=O)Nc3ccc(OC(F)(F)F)cc3)c(=O)n2c1,inactive
13,CC(C)c1ccc(C2C(C(=O)c3ccco3)=C(O)C(=O)N2CC2CCCO2)cc1 (configuration not stated),inactive
14,CCOc1ccc(-c2ccc(SCC(=O)N3CCOCC3)nn2)cc1,inactive
15,O=C1c2ccccc2C(=O)N1CCOc1ccc(F)cc1,inactive
16,Cc1cc2nn(-c3ccc(Cl)cc3)nc2cc1NC(=O)C(C)C,inactive
17,COc1ccc(Cc2nnc(SCC(=O)c3cccc([N+](=O)[O-])c3)n2C)cc1,79.4 µM (active)
18,CC(C)(C)n1ncc2c(=O)n(Cc3ccc(C(=O)c4ccccc4)cc3)cnc21,inactive
19,CCCc1nc2c([nH]1)C(c1cccnc1)C(C#N)=C(N)O2 (configuration not stated),inactive
20,Cc1ccc(CN2CCC(n3nccc3NC(=O)CCCc3ccccc3)CC2)o1,70.8 µM (active)
21,COc1ccc(-c2nc3scc(CCNS(=O)(=O)c4cc(F)ccc4OC)n3n2)cc1OC,inactive
22,O=C(NCCCc1ccccc1)c1ccc2c(c1)sc1nc(-c3ccc(F)cc3)cn12,inactive
23,CCc1ccc(S(=O)(=O)Nc2ccc(C)c(NS(C)(=O)=O)c2)cc1,inactive
24,COCCNC(=O)CSc1nc(-c2ccccc2)[nH]c1-c1ccc(C)cc1,inactive
25,Cc1nn(CC(=O)O)c(=O)c2cc3cc(F)ccc3n12,inactive

row,SMILES,Potency
1,COc1ccc(/C=C(\NC(=O)c2ccc(OCC(C)C)cc2)C(=O)OCc2ccco2)cc1,inactive
2,COc1ccc(-c2c3c(=O)n(C)c(=O)n(C)c3c3c(C)nc4ccccc4n23)cc1,inactive
3,COc1cc2nc(N3CCCN(C)CC3)nc(NC(C)C)c2cc1OC,inactive
4,CCOC(=O)Nc1ccc2c(c1)N(C(=O)CN1CCN3CCCC3C1)c1ccccc1CC2 (configuration not stated),inactive
5,Cc1ccc(S(=O)(=O)c2cn(Cc3ccccc3)c3cc(N4CCCC4)c(F)cc3c2=O)c(C)c1,inactive
6,C=COC(=O)N1CCN(/[N+]([O-])=N/Oc2ccc([N+](=O)[O-])cc2[N+](=O)[O-])CC1,10 µM (active)
7,COc1cccc(CNC(=O)Cn2c(=O)c3cccn3c3ccc(F)cc32)c1OC,inactive
8,CCOc1ccc(NC(=S)NC(=O)/C=C/c2ccc(OC)cc2)c([N+](=O)[O-])c1,inactive
9,CCOC(=O)CSc1nnc(-c2ccco2)n1C,22.4 µM (active)
10,COc1ccc(N2C(=O)CSC23C(=O)N(Cc2cccc(F)c2)c2ccccc23)cc1Cl (configuration not stated),inactive
11,Clc1ccccc1CSc1nncn2c1cc1occc12,inactive
12,O=C(CSc1nnc(-c2cccnc2)n1Cc1ccco1)c1ccc(Cl)c(Cl)c1,44.7 µM (active)
13,COCCCn1c(-c2cccs2)nc2nc3ccccc3nc21,inactive
14,CCOc1ccccc1CNC(=O)c1cnc2c(-c3ccc(OCC)c(OCC)c3)c(C)nn2c1C,inactive
15,COc1cccc(CNC(=O)Cc2csc3nc(-c4ccccc4)cn23)c1,inactive
16,COc1ccccc1NC(=O)COC(=O)COc1ccccc1F,inactive
17,c1ccc(-c2nccc(-c3ccc(-n4cnc5ccccc54)cc3)n2)nc1,inactive
18,S=c1[nH]c(=S)c2n[nH]nc2[nH]1,15.8 µM (active)
19,Cc1ccccc1-c1nc(CS(=O)(=O)CC(=O)NC(C)c2ccccc2)c(C)o1 (configuration not stated),inactive
20,N#Cc1cc2[nH]c(=O)c(=O)[nH]c2cc1[N+](=O)[O-],inactive
21,CC(C)(C)c1ccc(C(=O)C[n+]2cccc3cc(Cl)ccc32)cc1,inactive
22,Cc1ccc(-c2nn(-c3ccccc3)cc2CN(Cc2ccccc2)C(=O)CCC(=O)O)o1,39.8 µM (active)
23,CCOc1ccc(NCCC(=O)c2ccc3c(c2)OCO3)cc1,2.24 µM (active)
24,Cc1csc(NC(=S)Nc2cccc(Cl)c2)n1,14.1 µM (active)
25,COc1cc(OC)c2c(C)cc(=O)oc2c1C(CCN1CCCCC1)c1ccc(N(C)C)cc1 (configuration not stated),inactive

row,SMILES,Potency
1,COc1ccc(Cn2c(=O)n(-c3ccccc3C)c(=O)c3c4c(sc32)CN(C(C)=O)CC4)cc1,inactive
2,CCCS(=O)(=O)c1ncc(Cl)c(C(=O)Nc2scc(-c3ccccc3)c2C(=O)OCC)n1,4.47 µM (active)
3,Cc1noc2ncnc(NCc3ccccc3Cl)c12,inactive
4,Cc1scc(C(=O)NNC(=S)NCC(C)C)c1C,inactive
5,COc1cccc(NCCC(=O)c2cccc([N+](=O)[O-])c2)c1,20 µM (active)
6,COc1ccc(-c2nc3c(c(SCC(=O)Nc4ccc(C(=O)O)cc4)n2)Cc2ccccc2O3)cc1,inactive
7,NC(=O)Nc1ccc(/C=C/c2ccnc3ccccc23)cc1,inactive
8,CCOC(=O)C1CCN(c2csc3ccc(C)cc3c2=O)CC1,inactive
9,COc1ccc(C(=O)C2CCCN(C(=O)c3cnsn3)C2)c(C)c1 (configuration not stated),inactive
10,COc1ccc(S(=O)(=O)N/N=C\c2ccc(OC)c(COc3ccc(C)cc3[N+](=O)[O-])c2)cc1,inactive
11,Cc1ccc(CCNC(=O)c2ccc3c(c2)N(Cc2cc(C)ccc2C)C(=O)c2ccccc2S3=O)cc1 (configuration not stated),inactive
12,CC(=O)Nc1ccc(S(=O)(=O)N2N=NC3C2C2CC4C3(CN(C(=O)OC(C)(C)C)S4(=O)=O)O2)cc1 (configuration not stated),inactive
13,COc1ccc(N=Nc2c(-c3ccc(OC)cc3)[nH]oc2=O)cc1,inactive
14,CC1CC(=NNC(=O)C2COc3ccccc3O2)CC(C)(C)C1 (configuration not stated),inactive
15,CCCc1[nH]nc2c1C(c1ccc(Br)s1)C(C#N)=C(N)O2 (configuration not stated),44.7 µM (active)
16,Cc1cccc(CS(=O)(=O)c2ncc(Cl)c(C(=O)Nc3ccc(F)cc3)n2)c1,7.94 µM (active)
17,COC(=O)c1ccc(NC(=O)CSc2n[nH]c(-c3ccccc3)n2)cc1,inactive
18,O=C(CCS(=O)(=O)c1ccccc1)N(Cc1cccnc1)c1nc2c(F)cccc2s1,3.98 µM (active)
19,Cc1cccc(NC(=O)CSc2nc3c([nH]c4ccccc43)c(=O)n2-c2cc(C)cc(C)c2)c1,inactive
20,CCOC(=O)Nc1ccc2c(c1)N(C(=O)CCCl)c1ccccc1[S@]2=O,50.1 µM (active)
21,COc1ccccc1/C=C/c1nc(C#N)c(NC(C)c2ccccc2)o1 (configuration not stated),inactive
22,COc1cccc(C(=O)Oc2cc(C)[nH]c(=O)c2[N+](=O)[O-])c1,inactive
